{"source": "PubChem BioAssay (EPA / NIEHS)", "note": "Values joined by “and” are separate entries in the source; they are usually repeats but may differ in a detail not shown here. Identical values can stand only once. The source holds several records for some structures; these can differ, active in one and inactive in another. Active and inactive are the calls of the source. The calls were made as follows: active = hit-call score of the fitted dose curve at least 0.9, where 1 is the maximum; inactive = score below 0.9.", "data": [{"test": "ATG_PBREM_CIS: Attagene CIS-FACTORIAL HepG2 Assay for human Phenobarbital-responsive Enhancer Module (PBREM) (AID 2282955)", "conditions": "HepG2 PBREM cis-reporter, Attagene multiplexed transcription; actives raise or lower the signal", "protocol": "ATG_CIS is a cell-based, multiplexed-readout assay that uses HepG2, a human liver cell line, with measurements taken at 24 hours after chemical dosing in a 24-well plate.ATG_PBREM_CIS is one of 52 assay component(s) measured or calculated from the ATG_CIS assay. It is designed to make measurements of mRNA induction, a form of inducible reporter, as detected with fluorescence intensity signals by Reverse transcription polymerase chain reaction (RT-PCR) and Capillary electrophoresis technology.Data from the assay component ATG_PBREM_CIS was analyzed into 1 assay endpoint. This assay endpoint, ATG_PBREM_CIS, was analyzed with bidirectional fitting relative to DMSO as the negative control and baseline of activity. Using a type of inducible reporter, measures of mRNA for gain or loss-of-signal activity can be used to understand the reporter gene at the transcription factor-level as they relate to the gene NR1I3. Furthermore, this assay endpoint can be referred to as a primary readout, because this assay has produced multiple assay endpoints where this one serves a reporter gene function. To generalize the intended target to other relatable targets, this assay endpoint is annotated to the nuclear receptor intended target family, where the subfamily is non-steroidal.\nHuman liver HepG2 cells are transiently transfected with multiple reporter transcription units (MRTUs) in 6-well plates using FuGene 6 reagent (Roche; 3 ml FuGene/1 mg DNA). The MRTU constructs are regulated by a cis-regulating element (promoter). […] A major difference between the CIS and TRANS system is that in CIS activities of endogenous TFs are measured, whereas the TRANS assay evaluates changes in activities of exogenous, chimeric NR-Gal4 proteins. […] At the end of 24 hour incubation, total RNA was isolated using TriZol reagent (Invitrogen). The isolated RNA is then reverse-transcribed using oligo(dT) primer and Mo-MLV reverse transcriptase (Invitrogen) with DNAse I (Ambion) treatment for 30 min. The one-tenth of the produced cDNA was amplified by PCR using Taq DNA polymerase (Invitrogen) and two reporter sequence-specific primers. The PCR products were fluorescently labeled by primer extension with 6-arboxyfluorescein (6-FAM) 5'-labeled reporter sequence-specific primer (2 min at 95 C, 20 s at 68 C and 10 min at 72 C) and these products were digested with 5U of HpaI (New England Biolabs) for 2h at 37 C. The fragments were purified using Qiaquick PCR columns (Qiagen), analyzed on an ABI 3130xL genetic analyzer (Applied Biosystems) with peak positions identified by using a set of X-rhodamine (ROX)-labeled MapMarker1000 molecular weight standards (BioVentures). The raw capillary electrophoresis data was processed using Attagraph software (Attagene).", "values": [{"smiles": "O=[N+]([O-])c1ccc(O)cc1", "outcome": "inactive"}, {"smiles": "Cc1ccc(S(=O)(=O)O)c(C)c1", "outcome": "inactive"}, {"smiles": "CCCCCCCCOC(=O)CCCCCCCCC(=O)OCCCCCCCC", "outcome": "inactive"}, {"smiles": "CC(C)(C)c1ccc(O)c(C(C)(C)C)c1", "outcome": "inactive"}, {"smiles": "Cc1cc(C)c(O)c(C)c1", "outcome": "inactive"}, {"smiles": "Cc1cc(CCN2CCN(c3nsc4ccccc34)CC2)cc2c1NC(=O)CC2(C)C", "AC50": "6.35 µM (active)"}, {"smiles": "OCCC(F)(F)C(F)(F)C(F)(F)C(F)(F)C(F)(F)C(F)(F)F", "outcome": "inactive"}, {"smiles": "CCC(C)(C)C1CCC(O)CC1", "note": "(stereo not given)", "outcome": "inactive"}, {"smiles": "CCCCCCCCCCCCCC[N+](C)(C)C", "outcome": "inactive"}, {"smiles": "CN1CCN(c2ccccc2/C=C2\\SCCN(c3ccc(Cl)c(Cl)c3)C2=O)CC1", "outcome": "inactive"}, {"smiles": "O=C(OCCOCCOC(=O)c1ccccc1)c1ccccc1", "outcome": "inactive"}, {"smiles": "c1ccc2cc3c(ccc4ccccc43)cc2c1", "outcome": "inactive"}, {"smiles": "COc1cc(CCC(=O)CC(=O)CCc2ccc(O)c(OC)c2)ccc1O", "outcome": "inactive"}, {"smiles": "C#C[C@]1(O)CC[C@H]2[C@@H]3CCC4=CC(=O)CC[C@@H]4[C@H]3CC[C@@]21C", "outcome": "inactive"}, {"smiles": "CC1=C(/C=C/C(C)=C/C=C/C(C)=C/C(=O)O)C(C)(C)CCC1", "AC50": "6.62 µM (active)", "outcome": "inactive"}, {"smiles": "CCCCCCCC(=O)O", "outcome": "inactive"}, {"smiles": "O=C(/C=C/c1ccc(O)cc1)CC(=O)/C=C/c1ccc(O)cc1", "outcome": "inactive"}, {"smiles": "NCC(F)(F)C(F)(F)C(F)(F)C(F)(F)C(F)(F)C(F)(F)C(F)(F)F", "outcome": "inactive"}, {"smiles": "CCCCOCCO", "outcome": "inactive"}, {"smiles": "CCCCC[C@H](O)CC(=O)CCc1ccc(O)c(OC)c1", "outcome": "inactive"}, {"smiles": "O=C(O)c1ccccc1C(c1ccc(O)cc1)c1ccc(O)cc1", "outcome": "inactive"}, {"smiles": "c1ccc2c(c1)ccc1ccccc12", "outcome": "inactive"}, {"smiles": "CCCCC(CC)COC(=O)CCCCC(=O)OCc1ccccc1", "note": "(stereo not given)", "outcome": "inactive"}, {"smiles": "O=C1OC2(c3ccccc31)c1cc(Br)c(O)c(Br)c1Oc1c2cc(Br)c(O)c1Br", "outcome": "inactive", "AC50": "52.2 µM (active)"}, {"smiles": "CC#C[C@]1(O)CC[C@H]2[C@@H]3CCC4=CC(=O)CCC4=C3[C@@H](c3ccc(N(C)C)cc3)C[C@@]21C", "outcome": "inactive", "AC50": "11.5 µM (active) and 4.77 µM (active) and 13 µM (active)"}, {"smiles": "C=C(C)C(=O)OCCC(F)(F)C(F)(F)C(F)(F)C(F)(F)C(F)(F)C(F)(F)F", "outcome": "inactive"}, {"smiles": "CC(C)(C)c1cccc(C(C)(C)C)c1O", "outcome": "inactive"}, {"smiles": "CCCCCCCCCCCCc1ccccc1S(=O)(=O)O", "outcome": "inactive"}, {"smiles": "Nc1cccc2c(N)cccc12", "outcome": "inactive"}, {"smiles": "OCCC(F)(F)C(F)(F)C(F)(F)C(F)(F)C(F)(F)C(F)(F)C(F)(F)C(F)(F)F", "AC50": "52.5 µM (active) and 222 µM (active)"}, {"smiles": "CC[C@H](C)[C@@H](C(=O)O)n1sc2ccccc2c1=O", "outcome": "inactive"}, {"smiles": "ClC1=C(Cl)C(Cl)(Cl)C(Cl)=C1Cl", "outcome": "inactive", "AC50": "13.5 µM (active)"}, {"smiles": "O=C(O)Cc1cc(I)c(Oc2cc(I)c(O)c(I)c2)c(I)c1", "AC50": "113 µM (active) and 17.5 µM (active)"}, {"smiles": "CCc1nn(C2CCCCC2)c2cc(C3(C#N)CCC(C(=O)O)CC3)ccc12", "note": "(stereo not given)", "outcome": "inactive"}, {"smiles": "CCCCCCCCC(=O)O", "outcome": "inactive"}, {"smiles": "CCCOc1sc(C(=O)N2CCC(c3cc(CN)ccc3F)CC2)c(C)c1Br", "outcome": "inactive"}]}]}
